# Source: PubChem (National Center for Advancing Translational Sciences (NCATS))
# KB-V1 MDR tox – kills drug-selected multidrug resistant KB-V1 cells; KB-V1 MDR cells viability, CellTiter-Glo, 72 h; Potency, µM (titrated, usually from 46.1 µM), actives largely listed as cytotoxic; 400,000 tested, 3.4% active; AID 1347076; also: nearly all actives have a fitted effect of over 60% in size
#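 KB-V1 cells (P-gp-expressing MDR subline of KB-3-1) in phenol-red-free DMEM with 10% FBS were exposed to library compounds over a concentration series for 72 h at 37 degrees C. Viability read by CellTiter-Glo luminescence; concentration-effect curves fitted after normalization.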
# HT1080-NT tox – kills 2HG-producing HT-1080-NT fibrosarcoma cells. 360,000 tested, 1.6% active. Potency, µM (series often up to 46.1 µM), for the others: at the highest dose activity, negative = less viability, most hits filed as cytotoxic. AID 686970. HT-1080-NT fibrosarcoma viability, CellTiter-Glo ATP luminescence, 48 h;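 also: NT is the 2HG producing partner of a matched IDH1 knockdown line; 0% = DMSO-treated cells and -100% = media-only wells without cells; nearly all actives have a fitted effect of over 55% in size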
#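 Viability of the 2HG-overproducing fibrosarcoma line after 48 hours of compound exposure at 37 degrees C was determined by luminescence with CellTiter-Glo, and concentration-effect curves were then fitted and categorized.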
# HT1080 IDH1KD tx – kills HT-1080 cells with IDH1 knockdown. HT-1080 IDH1 knockdown viability, ATP luminescence, 48 h. Potency, µM (series often up to 46.1 µM), for the others: at the top dose activity, negative = toxicity, usual class: cytotoxic. 360,000 tested, 2% active;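 also: 0% = DMSO wells and -100% = cell-free medium wells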
#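 Luminescent ATP read-out (CellTiter-Glo, 10 min at room temperature) after 48 h compound exposure at 37 °C gave viability of IDH1-knockdown HT-1080 cells. Activity was normalised to DMSO and cell-free wells, then fitted as concentration-response curves.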
# DT40 TDP1 no CPT – qHTS for Inhibitors of human tyrosyl-DNA phosphodiesterase 1 (TDP1): qHTS in cells in absence of CPT; DT40 Tdp1-/- hTDP1 cells, no CPT, ATP luminescence, 48 h; Potency, µM (titrated, usually from 46.2 µM), inactives show at the highest dose activity change, negative = growth inhibition, usual class: inhibitors; 420,000 tested, 15% active; AID 686978, 2013; also: nearly all actives have a fitted effect of over 55% in size
#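 No-CPT arm: Tdp1-/-;hTDP1 DT40 cells (400/well) plus compounds, incubated ≥48 hr at 37 °C. Readout CellTiter-Glo luminescence.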
# KB-3-1 tox – kills parental KB-3-1 adenocarcinoma cells. AID 1347075. 400,000 tested, 1.4% active. Potency, µM (highest dose often 46.1 µM), actives largely listed as cytotoxic. KB-3-1 viability, CellTiter-Glo ATP luminescence, 72 h; also: nearly all actives have a fitted effect of over 60% in size
#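 Here the drug-naive KB-3-1 line serves as comparator for MDR sub-line selectivity; cells received compound titrations, 72 h at 37 °C, then CellTiter-Glo readout.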
# TDP1 cell CPT – DT40-hTDP1 cell growth loss with CPT | AID 686979 | chicken DT40 Tdp1-/-;hTDP1 cells + 20 nM CPT, ATP luminescence, 48 h | 420,000 tested, 12% active | Potency, µM (titrated, usually from 46.2 µM), inactives show top-dose activity change, negative = growth inhibition, hits mostly inhibitors; also: nearly all actives have a fitted effect of over 55% in size
#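 Chicken DT40 Tdp1-/- cells stably complemented with human TDP1 were seeded at 400 cells/well in medium containing 20 nM camptothecin, exposed to pin-transferred compounds, and grown at 37 °C for at least 48 hr. Viability was read as ATP luminescence.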
# * hit, by the source's call; i = inactive; ? = inconclusive; . = no result shown; ! = not active in a repeat. A selection: hits, their analogues and other compounds. The true share with any hit is near 19%. Calls follow the shape of the dose curve; as a rule, active = well fitted curve in the direction sought with a large enough effect; inconclusive = small, poorly fitted or top-dose-only effect, or another doubt; inactive = no such curve, though single readings can be large; an effect the other way counts as inactive or inconclusive. Unless noted, % is scaled to controls: 0 for no effect and ±100 for the full control effect; potency is read from the fitted curve at half-maximal effect.
SMILES,KB-V1 MDR tox,HT1080-NT tox,HT1080 IDH1KD tx,DT40 TDP1 no CPT,KB-3-1 tox,TDP1 cell CPT
O=C(Nc1cccc(C(F)(F)F)c1)Nc1nnc([C@@H]2C[C@H](O)[C@@H](CO)O2)s1,i,0%,26%,?,i,18µM*
CCOC(=O)C(=CNc1ccc(-c2ccco2)c(Cl)c1)C(=O)OCC,i,-1%,0%,16µM*,i,21µM*
Cc1ccccc1N(CC(=O)Nc1ccccc1C(=O)NCc1ccco1)S(=O)(=O)c1ccccc1,i,?,21µM*,16µM*,23µM*,?
CC(=O)C1=C(C)OC(N)=C(C#N)C1c1cc([N+](=O)[O-])ccc1Cl (configuration not stated),i,16µM*,?,3.7µM*,i,4.1µM*
CCn1c(SCc2cccc(C(F)(F)F)c2)nnc1-c1ccco1,?,7%,0%,-11%,i,-13%
COC(=O)[C@@]12C[C@@H](CC(=O)NCc3ccc(C)o3)C(=O)N(Cc3ccc4c(c3)OCO4)C1=CCC(C)(C)C2,?,?,?,12µM*,i,21µM*
CC(C)C[C@@H]1COc2cccc(N(C)CCO)c2S(=O)(=O)N1,i,7%,8%,?,i,-46%
CC(=O)N1CCc2cc(Br)cc(S(=O)(=O)NCCc3ccc(Cl)cc3)c21,i,.,.,13%,i,1%
CC1Oc2ccccc2N(CC(=O)N2CCc3ccccc32)C1=O (configuration not stated),15µM*,-3%,-3%,-30%,i,-11%
CCCC(=O)Nc1ccc2nc(SCC(=O)Nc3ccc(N4CCOCC4)c(Cl)c3)sc2c1,?,?,?,16µM*,?,-82%
CSCCC(NS(=O)(=O)c1ccc(C)cc1)C(=O)NC1CCCCC1 (configuration not stated),i,-2%,-6%,-7%,i,-9%
CC(C)[C@H](NC(=O)c1ccc(Cl)cc1Cl)C(=O)OCc1nc2ccsc2c(=O)[nH]1,?,3%,16%,-29%,i,0%
CN(C)c1ccc(/C=C/C=C2/C=Cc3ccccc32)cc1,i,.,.,?,i,?
CC[C@H](C)Cc1cn([C@@H](CCCCN)C(=O)NCCCCCCCCCCC(=O)N2CCNCC2)nn1,?,4%,5%,-30%,i,-5%
CCSc1nc2sc3c(c2c(=O)n1-c1ccc(OC)cc1)CCN(C)C3,i,11%,-8%,16µM*,i,?
CCCCCCCCN1C(=O)[C@H](CC(=O)NCc2ccccc2)C[C@@]2(C(=O)OCC)CCC=C12,?,?,-28%,?,i,?
Cc1ccc(C)c(NC(=O)CN(C)C(=O)c2ccccc2OCc2ccc(Cl)cc2)c1,i,?,-21%,?,i,23µM*
COc1ccc(NC(=O)COC(=O)C2COc3ccccc3O2)cc1OC (configuration not stated),i,2%,4%,-13%,i,-13%
COc1ccccc1NC(=O)CSc1ncn(-c2ccccc2)n1,16µM*,-4%,-1%,?,i,-12%
CC(=O)c1ccc(-c2ccc3c4c(ccc3c2)OC(CNC(=O)C(C)N2CCOCC2)C4)s1 (configuration not stated),.,.,.,7.3µM*,.,?
Cc1cc(C)nc(N/N=C/c2ccccc2)n1,i,8%,-1%,-11%,i,-19%
Cc1cc(C)n(CCC(=O)Nc2cccc(F)c2)n1,i,1%,10%,?,i,3%
C=CCn1c(SCc2ccc(F)cc2)nnc1-c1sc2nc(C)cc(C)c2c1N,i,7%,2%,-21%,i,-23%
CNC(=S)N(Cc1ccco1)Cc1cc2cc3c(cc2[nH]c1=O)OCCO3,i,-1%,-6%,?,i,?
C#CCNC(=O)C[C@@H]1C[C@@]2(C(=O)OC)CCCCC=C2N(CCCCCCCC)C1=O,?,-12%,?,23µM*,i,16µM*
CC1=CC(C)(C)NC(=S)N1c1cccc(C)c1,i,8.9µM*!,8.9µM*!,?,i,?
